Laboratory results reported in PubChem BioAssay AID720582 (The Scripps Research Institute Molecular Screening Center, 2013).
In all, about 370,000 compounds went through this assay and about 2,300 (0.62%) were called active. Shown is part of a subset that was picked to be rich in actives. Values without a mark were called inactive.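 How the source made its calls: active means inhibition above a per-campaign cutoff equal to the mean of compounds falling between control-based bounds plus 3 SD (cut at about 20% in these data); inactive means the rest.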

Molecular target: Disintegrin and metalloproteinase domain-containing protein 10 (Homo sapiens) (UniProt O14672)
Assay: human ADAM10 inhibitors, primary screen, biochemical, QFRET, HTS (AID 720582);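 further: 0% = DMSO wells while the 100% control is not disclosed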
Conditions: recombinant ADAM10, EDANS/DABCYL FRET peptide cleavage, 3 h; at 7 µM; active compounds read high

Chain of Disintegrin and metalloproteinase domain-containing protein 10 (Homo sapiens) (O14672 214-748 limits assumed): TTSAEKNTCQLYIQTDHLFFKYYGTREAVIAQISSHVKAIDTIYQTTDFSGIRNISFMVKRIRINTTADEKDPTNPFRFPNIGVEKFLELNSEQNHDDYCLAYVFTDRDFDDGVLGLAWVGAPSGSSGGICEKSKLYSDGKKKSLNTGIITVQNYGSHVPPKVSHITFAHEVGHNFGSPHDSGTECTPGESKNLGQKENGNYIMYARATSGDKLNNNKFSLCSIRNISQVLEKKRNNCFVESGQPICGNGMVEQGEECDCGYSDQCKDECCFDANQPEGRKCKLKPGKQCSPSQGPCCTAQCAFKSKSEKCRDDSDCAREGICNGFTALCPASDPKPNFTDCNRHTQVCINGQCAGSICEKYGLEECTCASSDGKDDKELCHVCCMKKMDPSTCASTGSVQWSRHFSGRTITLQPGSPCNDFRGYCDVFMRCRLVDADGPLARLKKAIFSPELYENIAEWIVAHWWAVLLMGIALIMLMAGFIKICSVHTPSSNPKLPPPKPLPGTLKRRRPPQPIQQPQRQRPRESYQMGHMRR

SMILES	inhibition
CCN1C(=O)[C@H]2[C@@H](c3ccc(C(F)(F)F)cc3)N[C@]3(CCCN(Cc4ccc(Br)cc4)C3=O)[C@H]2C1=O	2.63%
N#Cc1nc(COc2ccc(Cl)cc2)oc1N1CCCC1	1.11%
COc1ccc(C(=O)NN2C(=O)C3C(c4ccccc4)C=CC(c4ccccc4)C3C2=O)cc1 (stereo not given)	24.9% (active)
COc1ccc(NC(=O)COC(=O)CNC(=O)C2CCCCC2)cc1	-0.81%
COc1ccc(-n2c(COc3ccc(C)cc3)nnc2SCC(=O)Nc2ccc(Oc3ccccc3)cc2)cc1	-2.63%
C=CCN(C)CC#Cc1ccccc1	-2.28%
COc1ccccc1CC1(C)C(=O)Nc2ccc(OC(F)(F)F)cc21 (stereo not given)	22.6% (active)
Oc1oc(-c2ccccc2Br)nc1/C=N/c1ccccn1	-33.4%
C[C@@H]1NC(=O)[C@@]2(C)[C@@H](c3ccccc3)[C@H]3COc4ccccc4[C@@H]3N2C1=O	-7.53%
Cc1csc(NC(=S)Nc2cccc(Cl)c2)n1	23.1% (active)
C[C@@H]1CN([C@@H](C)CO)C(=O)c2cccc(NC(=O)Nc3cccc4ccccc34)c2O[C@H]1CN(C)S(=O)(=O)c1ccccc1F	-24.8%
CCC(C)(C)c1ccc(Oc2ccc(NC(=O)COC(=O)C3=COCCO3)cc2)cc1	35.7% (active)
COc1ccc(-c2cc(-c3nnc(SCC(=O)Nc4cccc5ccccc45)n3N)[nH]n2)cc1	-7.36%
CCC(CO)Nc1cccc2c1S(=O)(=O)N(Cc1cn(Cc3ccccc3C(F)(F)F)nn1)Cc1ccccc1O2 (stereo not given)	-15.3%
Cc1cccc(CCNS(=O)(=O)c2ccc3c(c2)NC(=O)CO3)c1	0.59%
CCCCC(=O)N[C@@H]1CC[C@@]23CCCN2C(=O)CCC[C@H]3[C@H]1C	-8.02%
COc1ccc(NS(=O)(=O)c2ccc(N3CCOCC3)c(NC(=O)c3ccccc3Br)c2)cc1	6.43%
O=C(COC(=O)CCCSc1nc2ccccc2[nH]1)Nc1ccc(Oc2ccccc2)cc1	23.7% (active)
CCC(C(=O)Nc1ccc(C(C)C)cc1)c1ccccc1 (stereo not given)	5.96%
O=C1CC[C@@]23CCCN2C(=O)CCC[C@H]3[C@H]1Cc1ccccc1	-4.62%
Cc1ccc(CN2CCCCC(NC(=O)C3CCCCC3)C2=O)cc1 (stereo not given)	-0.65%
CCOC(=O)[C@]12CCCCC/C=C\1N(Cc1ccc(OC)cc1)C(=O)[C@H]2CC(=O)NCCCN1CCCC1=O	-0.03%
CC(C)c1ccc(S(=O)(=O)NC2CCCC2)cc1	-3.8%
COc1ccc(CN(CCN2CCOCC2)C(=O)c2ccc(C)cc2)cc1OC	-9.63%
CCC(=O)OCc1c(C(F)(F)F)nn(C)c1Oc1cccc(C(F)(F)F)c1	-6.05%
CCOC(=O)[C@]12CCCC3=C1N(CCC3)C(=O)[C@@H](CC(=O)NCc1cccs1)C2	-1.3%
CCOC(=O)[C@]12CCCC=C1N(CCCOC)C(=O)[C@@H]2CC(=O)N1CCOCC1	-0.44%
COc1ccc(Cl)cc1NC(=O)c1cccc(N2C(=O)C3CC=CCC3C2=O)c1 (stereo not given)	3.57%

SMILES	inhibition
COc1cc(/C=N/n2c(C)n[nH]c2=S)ccc1OCc1ccccc1	20.3% (active)
COc1ccc(-n2c(SCC(=O)NC3CCCC3)nnc2-c2ccncc2)cc1	-6.99%
COc1cc(C2C(C(=O)c3ccco3)=C(O)C(=O)N2c2cc(C)on2)ccc1OCc1ccccc1 (stereo not given)	-2.12%
Cc1ccc(-c2nnc(SCC(=O)Nc3ccc(Oc4ccccc4)cc3)n2Cc2ccco2)cc1	17.8%
O=C(Nc1cc(F)cc(F)c1)OC1CCC12CCC(c1ccccc1)CC2 (stereo not given)	7.13%
CC(=O)N1CCCN(C2=Nc3ccccc3Sc3ccccc32)CC1	1.32%
Cc1ccc(NC(=O)c2nc[nH]c2C(=O)N[C@@H](CCCCNC(=O)OC(C)(C)C)C(=O)OC(C)(C)C)cc1	22.4% (active)
O=C(CCNS(=O)(=O)c1ccccc1C(F)(F)F)NCc1ccc2c(c1)OCO2	4.73%
O=S(=O)(Nc1ccc(Oc2ncccn2)c(Cl)c1)c1ccc(F)cc1	7.14%
Cc1ccc(S(=O)(=O)N2CCC(N3CCCCCC3)CC2)cc1	3.62%
CCOc1ccc(N(CC(=O)Nc2c(C)n(C)n(-c3ccccc3)c2=O)S(=O)(=O)c2ccc(Cl)s2)cc1	7.29%
O=C1CCC(C(=O)OCC(=O)Nc2ccc(OC(F)F)cc2)=NN1	5.49%
COC(=O)C1NN=C(C(=O)c2ccc(Br)cc2)C1c1cccc(Br)c1 (stereo not given)	20% (active)
COC(=O)[C@@]12C[C@@H](CC(=O)NCCCCc3ccccc3)C(=O)N(Cc3ccccc3)C1=CCC(C)(C)C2	14.6%
O=C(C1CCN(S(=O)(=O)c2ccccc2)CC1)N1CCN(C2CCCCC2)CC1	-10.1%
COc1cc(/C=C2/SC(=S)N(Cc3ccccc3)C2=O)cc(OC)c1O	20.6% (active)
CC(C)(C)CN1C(=O)C(=O)NC[C@H]1Cc1cccc2ccccc12	-16.5%
CCOC(=O)[C@]12CCCC3=C1N(CCC3)C(=O)[C@@H](CC(=O)N1CCSCC1)C2	4.75%
CCOC(=O)N1CCN(C(=O)C[C@@H]2C(=O)N(CCc3ccc(Cl)cc3)C3=CCCC[C@]32C(=O)OCC)CC1	1.06%
C=CCC[C@H](Cc1ccc(F)cc1)C(=O)OC[C@H](C)NC(=O)[C@H](CC=C)CC(=O)N(CCO)Cc1ccccc1	7.82%
COc1cc(/C=C/c2ccc(/C=C/c3cc(OC)c(OC)c(OC)c3)cc2)cc(OC)c1OC	-373%
CNC(=O)c1[nH]cnc1C(=O)N[C@@H](CC(C)C)C(=O)OC(C)(C)C	1.72%
CN(C)CC(=O)N[C@@H]1C[C@@H]2O[C@H](CO)CC[C@@H]2O[C@@H]1CCc1ccc(C#Cc2ccccc2)cc1	7.99%
COc1ccc(NC(=S)NCC2CCN(c3ccc(OC)cc3)C2)cc1 (stereo not given)	7.62%
CC(CCN1CCC(C(O)(c2ccccc2)c2ccccc2)CC1)Oc1ccc(C(F)(F)F)cc1 (stereo not given)	5.96%
O=S(=O)(c1cccc(S(=O)(=O)N2CCC(n3nnc4ccccc43)CC2)c1)N1CCCCC1	20.5% (active)
CSc1ccc(C#N)cc1NC(=O)c1ccc(Cl)cc1	7.58%
